This is an account of results in PubChem BioAssay AID1671190 (National Center for Advancing Translational Sciences (NCATS), 2021).

The whole screen tested about 580,000 compounds, of which about 6,100 (1.1%) were called active. Inconclusive results (about 15%) are left out. Calls come from the whole dose curve; as a rule, active = well fitted inhibition curve with a large enough effect; inconclusive = small, poorly fitted or top-dose-only effect, or another doubt; inactive = no such curve, though single readings can be large or run the other way. The entries come from a sample that favours actives as a whole. Entries that show only a call come without a potency.
Potency is the fitted concentration of half-maximal effect.

Chain of Polyunsaturated fatty acid lipoxygenase ALOX12 (Homo sapiens) (P18054 whole entry, looked up): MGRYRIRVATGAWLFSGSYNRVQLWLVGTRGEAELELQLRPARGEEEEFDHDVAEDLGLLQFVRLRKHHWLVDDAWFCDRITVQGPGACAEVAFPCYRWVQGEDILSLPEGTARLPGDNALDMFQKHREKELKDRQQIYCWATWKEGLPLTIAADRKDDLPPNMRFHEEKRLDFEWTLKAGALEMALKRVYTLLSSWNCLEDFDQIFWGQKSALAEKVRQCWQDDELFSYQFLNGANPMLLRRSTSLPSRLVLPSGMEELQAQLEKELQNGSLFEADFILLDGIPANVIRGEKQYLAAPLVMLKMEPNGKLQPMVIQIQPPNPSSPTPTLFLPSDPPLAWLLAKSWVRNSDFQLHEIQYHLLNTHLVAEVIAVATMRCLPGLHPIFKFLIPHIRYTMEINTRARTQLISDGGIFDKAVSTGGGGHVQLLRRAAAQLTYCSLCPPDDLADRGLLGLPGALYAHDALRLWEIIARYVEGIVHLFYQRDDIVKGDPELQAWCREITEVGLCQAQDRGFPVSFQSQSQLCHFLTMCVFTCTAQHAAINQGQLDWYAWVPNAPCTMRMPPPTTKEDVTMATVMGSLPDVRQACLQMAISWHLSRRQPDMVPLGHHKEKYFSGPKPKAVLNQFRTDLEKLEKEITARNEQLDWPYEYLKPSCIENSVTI

For the experiment, the target named is Polyunsaturated fatty acid lipoxygenase ALOX12 (Homo sapiens) (UniProt P18054). In words: Primary qHTS assay for inhibitors of human arachidonate 12S-lipoxygenase (ALOX12): Round 2. The following applies: purified 12hLO, xylenol orange hydroperoxide absorbance; series mostly up to 108 µM. A digest of the protocol:
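Purified human 12hLO at 150 nM in 25 mM Hepes, 0.01% Triton X-100, pH 7.0, preincubated 15 min at room temperature with compound. Reaction started with 40 uM arachidonic acid, 30 min at room temperature. Hydroperoxide measured by Fe-xylenol orange, 573/405 nm absorbance ratio.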
Background: qHTS replaces the single test concentration by a dilution series.
Take `O=C(c1cccc(Br)c1)N1CCC(CCc2ccc(O)cc2)CC1`: the Potency entry is “inactive”.

Regarding `CCNC(=O)[C@@H]1CCCN1[C@@H](C(=O)NC)c1ccccc1OC`, the Potency result is “inactive”.

Consider `CSc1ccc(/C=N/N2CCN(Cc3ccccc3Cl)CC2)cc1`, for which the Potency result was “inactive”.

As to `O=C(NC1CC1)c1ccccc1OCC1CCCN(Cc2ccncc2F)C1` (stereo not given), the Potency result was “inactive”.

In the case of `Cc1ccc(NC(=S)NC(=O)c2ccc(-c3ccccc3)cc2)c(C)c1`, the Potency is 17.8 µM (active).

On to `CC(C)C(=O)N/N=C/c1ccc(Cl)cc1`, for which the Potency result was “inactive”.

For the compound `CCOC(=O)c1cccc(NC(=O)N2CC[C@@H](CC(=O)N(C)CC#N)[C@@H](CC)C2)c1`, the Potency result is “inactive”.

With `Oc1c(Cl)cc(Cl)c(Cl)c1Cc1c(O)c(Cl)cc(Cl)c1Cl`, the Potency was 7.08 µM (active).

As for `COc1ccc(S(=O)(=O)N2CCC(C(=O)Nc3cccc(C)c3)CC2)c2cccnc12`, the Potency result was “inactive”.

Turning to `CCOc1cc(-c2ccc(O)c(OC)c2)cc(=O)c2c(C)oc(C)c12`, the Potency is 7.08 µM (active).

Consider `COc1ccc(/C=C2/S/C(=N/N=C3\CC4CCC3(C)C4(C)C)NC2=O)cc1` (stereo not given), for which the Potency entry was “inactive”.

For the compound `COc1ccc(NC(=O)CN(C)C(=O)c2nc(-c3ccccc3)oc2C)cc1`, the Potency result was “inactive”.

As to `O=C(CN1CCN(S(=O)(=O)c2cc(Cl)ccc2Cl)CC1)c1ccc(O)c(O)c1`, the Potency was 1.41 µM (active).

In the case of `Cc1nn(-c2ccccc2)c2[nH]c(C(F)(F)F)cc(=O)c12`, the activity change, negative = inhibition was 0% [at 57.4 µM] (inactive).

Take `CCC(CC)C(=O)Nc1sc(Nc2ccc(C)cc2)nc1C(N)=O`: the Potency entry was “inactive”.

Regarding `CNc1cc(-c2c(C)noc2C)ncn1`, the Potency entry was “inactive”.

As to `FC(F)(F)c1ccccc1-c1cc(NCc2ccccc2)ncn1`, the Potency was 15.8 µM (active).

In the case of `CCCn1c(-n2nc(C)cc2C)nc2c1c(=O)n(CCN1CCCCC1)c(=O)n2C`, the Potency entry was “inactive”.

`Cc1ccccc1NC(=O)CSc1nnc(C)n1-n1cccc1`: the Potency result was “inactive”.

`COc1ccc2cc(S(=O)(=O)c3ccc(Cl)c(Cl)c3)c(=O)oc2c1`: the Potency result was “inactive”.

As for `O=C(CN1CCN(C/C=C/c2ccccc2)CC1)Nc1ccc(F)cc1F`, the Potency entry was “inactive”.

Consider `O=C(COC(=O)c1cccc(NS(=O)(=O)c2ccccc2)c1)NCc1cccs1`, for which the Potency entry was “inactive”.

As for `Cc1nc2cnc(N3CCNCC3)nc2n(CCc2ccccc2)c1=O`, the Potency result was “inactive”.

On to `Cc1ccccc1-n1cnnc1SCC(=O)NC(C)c1cccc2ccccc12` (stereo not given), for which the Potency entry is “inactive”.

Turning to `O=C(C(c1ccccc1)c1ccccc1)N(Cc1ccco1)C1CC1`, the Potency entry was “inactive”.

On to `Fc1ccc(N/N=C/c2ccc(-c3ccccc3)cc2)c(F)c1`, for which the Potency was 2.24 µM (active).

Turning to `CC1=C[C@@H](CN(C)CCc2ccccn2)[C@H](C(C)C)C[C@H]1Cc1nnc(-c2ccccc2F)o1`, the Potency result was “inactive”.

In the case of `Cc1ccc(N(CC(=O)Nc2cc(C)cc(C)c2)S(=O)(=O)c2cccc3nonc23)cc1`, the Potency result is “inactive”.

As to `CC(=O)c1ccc(NC(=O)C(C)Sc2nnc(-c3ccco3)n2-c2ccccc2)cc1` (stereo not given), the Potency result was “inactive”.

In the case of `Cc1noc(C)c1C(=O)N1CCCC2(Cc3ccccc3CN2C(=O)C2CCCC2)C1` (stereo not given), the activity change, negative = inhibition was 2.72% [at 12.5 µM] (inactive).
